The record followed here is PubChem BioAssay (NCATS).

The target in assay [1] is Cytochrome P450 3A7 (Homo sapiens) (UniProt P24462). Briefly: Cytochrome P450 family 3 subfamily A member 7 (CYP3A7) small molecule antagonists: luciferase biochemical qHTS assay (AID 1963596). Also: % is scaled to controls: 0 for no effect and ±100 for the full control effect; nearly all actives have a fitted effect of over 40% in size. The method in brief: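 Luminescence read-out (relative luminescence units) after 20 min with detection reagent, which stops the reaction. Enzyme, proluciferin substrate and compound preincubated 10 min, RT; NADPH regeneration system then started 1 h reaction. Ketoconazole as positive control.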
Cytochrome P450 3A7 (Homo sapiens), sequence (P24462 whole entry, looked up): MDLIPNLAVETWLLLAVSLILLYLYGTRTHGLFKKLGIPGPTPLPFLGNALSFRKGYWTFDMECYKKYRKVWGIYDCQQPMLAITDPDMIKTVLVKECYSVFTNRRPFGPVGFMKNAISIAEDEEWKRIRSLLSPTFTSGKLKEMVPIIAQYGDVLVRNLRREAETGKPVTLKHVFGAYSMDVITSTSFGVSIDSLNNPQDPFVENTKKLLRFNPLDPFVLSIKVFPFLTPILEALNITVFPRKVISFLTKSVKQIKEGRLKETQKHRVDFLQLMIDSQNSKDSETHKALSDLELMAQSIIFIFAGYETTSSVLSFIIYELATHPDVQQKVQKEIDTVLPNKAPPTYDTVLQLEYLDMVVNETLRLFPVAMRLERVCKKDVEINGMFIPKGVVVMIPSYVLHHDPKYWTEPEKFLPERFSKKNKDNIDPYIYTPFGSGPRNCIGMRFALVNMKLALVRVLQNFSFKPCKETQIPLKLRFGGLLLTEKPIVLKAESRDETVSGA
For orientation: Quantitative high-throughput screening tests each substance at several concentrations.

The nature of assay [2]: Viability qHTS for spleen associated tyrosine kinase inhibitor (SYKi) naive MV4-11 cells (AID 1963823). Also: nearly all actives have a fitted effect of over 40% in size. Also: potency is read from the fitted curve at half-maximal effect. An outline of the steps:
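Luminescence from CellTiter-Glo, developed 10 min at room temperature, gave viability of MV4-11 cells never exposed to SYK inhibitor. Cells (500/well) had been incubated with compounds for 72 hr under standard culture conditions.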

Assay [3] is described as follows: Viability qHTS for spleen associated tyrosine kinase inhibitor (SYKi) drug resistant MV4-11 cells (AID 1963824). Also: nearly all actives have a fitted effect of over 35% in size. Also: potency is read from the fitted curve at half-maximal effect. An outline of the steps:
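SYK-inhibitor-resistant MV4-11 AML cells were seeded at 500 per well onto compound and cultured 72 hours (37 °C, 5% CO2). CellTiter-Glo was then added, and after 10 min at room temperature, luminescence gave viability.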

Assay [4] in a line: Cellular viability qHTS for adrenocortical cancer (ACC) cell line SW-13 (AID 1963989). Also: nearly all actives have a fitted effect of over 65% in size. Also: potency is read from the fitted curve at half-maximal effect.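 As to activity (max response): cells grown in serum-free medium with ITS supplement; % is scaled to controls: 0 for no effect and ±100 for the full control effect.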 The following applies: SW-13 ACC cells viability, CellTiter-Glo, 48 h; activity (max response): hits give low values. The method in brief:
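SW-13 cells in ITS-supplemented serum-free DMEM were plated overnight, then exposed for 48 h at 37C to compound titrations (up to 46 uM final). Viability was read by CellTiter-Glo luminescence; four-parameter logistic fits gave IC50 and efficacy.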

The nature of assay [5]: Cellular viability qHTS for adrenocortical cancer (ACC) cell line NCI-H295R (AID 1963990). Also: nearly all actives have a fitted effect of over 60% in size. Also: potency is read from the fitted curve at half-maximal effect.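 As to activity change, negative = viability loss: 0% = DMSO only wells and -100% = full killing with cytotoxic reference compound.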 An outline of the steps: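 Luminescent ATP read-out (CellTiter-Glo, 20 min RT) after 48 h drug exposure of NCI-H295R cells; a titration up to 46 uM final. Data normalized to doxorubicin (100% inhibition) and DMSO (0%); 4-parameter fit gives IC50, max response.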

Where “and” joins values, the source holds several entries; their conditions need not be identical. Identical values can stand only once. Results filed as inconclusive are left out. Calls of active or inactive are those of the source. Calls follow the shape of the dose curve; as a rule, active = well fitted curve in the direction sought with a large enough effect; inconclusive = small, poorly fitted or top-dose-only effect, or another doubt; inactive = no such curve, though single readings can be large; an effect the other way counts as inactive or inconclusive. Where a SMILES comes first, the peptide text is derived from it. Bridges are numbered along the chain shown (N, C = ends). [ ]: non-standard residue; d: D form. The star is where a group is joined. X1 = CCC(C)C(N)C1=NC(C(=O)*)CS1; dOrn = NCCC[C@@H](N)C(=O)O

Regarding `NCC(=O)CCC(=O)O`, the Potency result in assay [1], in assay [2], in assay [3] and in assay [5] was “inactive” throughout. The activity (max response) in assay [4] is 16.5% (inactive).
As to `CCN(CC)C(=O)Nc1ccc(OCC(O)CNC(C)(C)C)c(C(C)=O)c1` (stereo not given), the Potency result in assay [1], in assay [2], in assay [3] and in assay [5] was “inactive” each time. The activity (max response) in assay [4] was 12% (inactive).
Turning to `O=C(O)c1cc(-c2ccccc2)nc2ccccc12`, the Potency result in assay [1], in assay [2], in assay [3] and in assay [5] was “inactive” each time. In addition, the activity (max response) in assay [4] is 10.7% (inactive).
For `CN(C)CCOC(=O)COc1ccc(Cl)cc1`, the Potency entry in assay [1], in assay [2], in assay [3] and in assay [5] was “inactive” in each case. Also, in assay [4], the activity (max response) was 4.85% (inactive).
In the case of `COc1ccc(CCC(C)=O)cc1`, the Potency entry in assay [1], in assay [2], in assay [3] and in assay [5] was “inactive” throughout. For the same compound, the activity (max response) in assay [4] was -3.66% (inactive).
For the compound `CCOc1nc2cccc(C(=O)O)c2n1Cc1ccc(-c2ccccc2-c2nn[nH]n2)cc1`, the Potency entry in assay [1], in assay [2], in assay [3] and in assay [5] was “inactive” throughout. For the same compound, the activity (max response) in assay [4] was 10.5% (inactive).
On to `Nc1nc2c(ncn2CCC(CO)CO)c(=O)[nH]1`, for which the Potency entry in assay [1], in assay [2], in assay [3] and in assay [5] was “inactive” each time. For the same compound, the activity (max response) in assay [4] is -4.77% (inactive).
For `Nc1c[n+](N2CCOCC2)no1`, the Potency result in assay [1], in assay [2], in assay [3] and in assay [5] was “inactive” in each case. Besides, the activity (max response) in assay [4] was -4.73% (inactive).
For the compound `CC1(c2ccccc2)OC(C(=O)O)=CC1=O` (stereo not given), the Potency result in assay [1], in assay [2], in assay [3] and in assay [5] was “inactive” throughout. For the same compound, the activity (max response) in assay [4] is -17.9% (inactive).
Regarding `CCN1CCN(c2cc3c(cc2F)c(=O)c(C(=O)O)cn3C2CC2)CC1`, the Potency entry in assay [1], in assay [2], in assay [3] and in assay [5] was “inactive” in each case. Also, in assay [4], the activity (max response) is 2.41% (inactive).
Turning to `CCC(C)C(N)C1=NC(C(=O)N[C@@H](CC(C)C)C(=O)N[C@H](CCC(=O)O)C(=O)N[C@H](C(=O)N[C@H]2CCCCNC(=O)[C@H](CC(N)=O)NC(=O)[C@@H](CC(=O)O)NC(=O)[C@H](Cc3cnc[nH]3)NC(=O)[C@@H](Cc3ccccc3)NC(=O)[C@H]([C@@H](C)CC)NC(=O)[C@@H](CCCN)NC2=O)[C@@H](C)CC)CS1` (stereo not given in full) (X1-L[dE]IK[dOrn]I[dF]H[dD]N; lactam 4-C), the Potency result in assay [1], in assay [2], in assay [3] and in assay [5] was “inactive” in each case. Besides, the activity (max response) in assay [4] was -8.42% (inactive).
Turning to `CC(=O)CCC(=O)O`, the Potency result in assay [1], in assay [2], in assay [3] and in assay [5] was “inactive” each time. Also, in assay [4], the activity (max response) was 9% (inactive).
For the compound `Cc1cc2c(cc1S(N)(=O)=O)S(=O)(=O)CCC2`, the Potency result in assay [1], in assay [2], in assay [3] and in assay [5] was “inactive” in each case. In addition, in assay [4], the activity (max response) is 12.2% (inactive).
With `N#CCC(=O)NN`, the Potency result in assay [1], in assay [2], in assay [3] and in assay [5] was “inactive” in each case. Moreover, in assay [4], the activity (max response) was 8.55% (inactive).
Regarding `C[C@H]1[C@H]2CC[C@H]3[C@@H]4CC=C5C[C@@H](N(C)C)CC[C@]5(C)[C@H]4CC[C@]23CN1C`, the Potency result in assay [1], in assay [2], in assay [3] and in assay [5] was “inactive” in each case. Further, in assay [4], the activity (max response) was -17.7% (inactive).
Regarding `CCOc1cc(C(=O)N2CCC(N3CCN(C)CC3)CC2)ccc1Nc1ncc2c(n1)N(C1CCCC1)c1ccccc1C(=O)N2C`, the Potency result in assay [1] is “inactive”. Besides, the Potency in assay [2] was 651 nM (active) and 1.05 µM (active); in assay [3] it was 651 nM (active) and 934 nM (active); in assay [4] it was 28.2 µM (active); in assay [5] it was 17.8 µM (active).
Regarding `O=C1NC(=O)[C@@]2(CCOc3ccc(F)cc32)N1`, the Potency result in assay [1], in assay [2], in assay [3] and in assay [5] was “inactive” throughout. Besides, the activity (max response) in assay [4] is 3.16% (inactive).
Turning to `CCCCNc1ncc(-c2ccc(CN3CCOCC3)cn2)c(NC2CCC(O)CC2)n1` (stereo not given), the Potency entry in assay [1] and in assay [5] was “inactive” throughout. The Potency was 31.7 nM (active) and 57.4 nM (active) in assay [2]; 91 nM (active) in assay [3]. Besides, the activity (max response) in assay [4] was -11.9% (inactive).
Turning to `O=C(OCc1ccccc1)c1ccccc1`, the Potency entry in assay [1], in assay [2], in assay [3] and in assay [5] was “inactive” each time. Moreover, the activity (max response) in assay [4] is -7.64% (inactive).
Regarding `O=C(O)[C@H](CC(=O)N1C[C@H]2CCCC[C@H]2C1)Cc1ccccc1`, the Potency result in assay [1], in assay [2], in assay [3] and in assay [5] was “inactive” each time. The activity (max response) in assay [4] is 1.52% (inactive).
Consider `NC(N)=NS(=O)(=O)c1ccc(N)cc1`, for which the Potency entry in assay [1], in assay [2], in assay [3] and in assay [5] was “inactive” in each case. Also, in assay [4], the activity (max response) was 7.35% (inactive).
On to `CN(C)[C@@H]1C(=O)C(C(=O)NCN2CCCC2)=C(O)[C@@]2(O)C(=O)C3=C(O)c4c(O)cccc4[C@@](C)(O)C3C[C@@H]12` (stereo not given in full), for which the Potency entry in assay [1], in assay [2], in assay [3] and in assay [5] was “inactive” each time. Moreover, the activity (max response) in assay [4] is -7.75% (inactive).
As to `O=C(O)CN(CCOCCOCCN(CC(=O)O)CC(=O)O)CC(=O)O`, the activity change, negative = inhibition in assay [1] was 3.38% [at 0.91 µM] (inactive). Besides, the viability (% of control) in assay [2] is 65.2% [at 0.588 µM] (inactive). The viability, % of control in assay [3] was 96.9% [at 0.588 µM] (inactive). In addition, in assay [4], the activity (max response) was -1% (inactive). Also, the activity change, negative = viability loss in assay [5] was -8.55% [at 0.587 µM] (inactive).
Regarding `CC(=O)Oc1c(C)c(C)c2c(c1C)CC[C@@](C)(CCC[C@H](C)CCC[C@H](C)CCCC(C)C)O2`, the Potency result in assay [1], in assay [2], in assay [3] and in assay [5] was “inactive” each time. For the same compound, the activity (max response) in assay [4] was 2.68% (inactive).
